Assay results as given in PubChem BioAssay (Tox21).
Inconclusive results are not listed. A number with no mark means an inactive call. Calls of active or inactive are those of the source. Calls come from the whole dose curve; as a rule, active = well fitted cell-killing curve with a large enough effect in the repeat runs; inconclusive = weak or mixed curves; inactive = no such curve, though single readings can be large or run the other way.

experiment: qHTS assay to identify small molecule agonists of the peroxisome proliferator-activated receptor delta (PPARd) signaling pathway - cell viability counter screen (AID 743211); settings: PPARd-bla HEK293H viability, CellTiter-Glo luminescence, 17 h; series mostly up to 62.6 µM; note: nearly all actives have a fitted effect of over 55% in size
Source text: U.S. Tox21 Program National Center for Advancing Translational Sciences [NCATS] NIH Chemical Genomics Center [NCGC] U.S. Environmental Protection Agency [EPA] National Institutes of Environmental Health Sciences [NIEHS] National Toxicology Program [NTP] U.S. Food and Drug Administration [FDA] Tox21 Assay Overview: The peroxisome proliferator-activated receptors (PPARs) are lipid-activated transcription factors of the nuclear receptor superfamily with three distinct subtypes namely PPAR alpha, PPAR delta (PPARd) and PPAR gamma. All these subtypes heterodimerizes with Retinoid X receptor (RXR) and have different physiological functions. […] To identify the compounds that activate PPAR-delta signaling, GeneBLAzer PPAR delta UAS-bla HEK293H cell line (Invitrogen, Carlsbad, CA, USA) containing a beta-lactamase reporter gene under the control of an Upstream Activator Sequence (UAS) was used to screen the Tox21 compound library. The cytotoxicity of the Tox21 compound library against the PPARd-bla cell line was tested in parallel by measuring the cell viability using CellTiter-Glo assay (Promega, Madison, WI) in the same wells.
Tox21 Assay Protocol Summary: PPARd-bla cells were dispensed at 3000 cells/6uL/well in 1536-well black wall/clear bottom plates using a Multidrop Combi (Thermo Fisher Scientific, Waltham, MA) dispenser. After the assay plates were incubated at 37 C and 5% CO2 for 5 h, 23 nL of compounds dissolved in DMSO, positive controls or DMSO only was transferred to the assay plate by a Pintool station (Kalypsys, San Diego, CA). The assay plates were incubated at 37C for 17 h. After 1 uL of LiveBLAzerTM B/G FRET substrate was added using a Bioraptr Flying Reagent Dispenser (FRD) workstation (Beckman Coulter, Indianapolis, IN, USA), the plates were incubated at room temperature for 2 h, and fluorescence intensity was measured by an Envision plate reader (PerkinElmer, Shelton, CT). For cell viability readout that measures cytotoxicity, 3 ul/well of CellTiter-Glo reagent was added into the assay plates using a Bioraptr FRD. After 30 min incubation at room temperature, the luminescence intensity in the plates was measured using a ViewLux plate reader (PerkinElmer).
% is set by controls: 0 for no effect and ±100 for the full control effect.

SMILES	outcome	activity change, negative = cytotoxicity
CC(=O)O[C@@H]1CC2C3CCc4cc(OC(=O)c5ccccc5)ccc4C3CCC2(C)[C@H]1OC(C)=O (stereo not given in full)	inactive	
C[C@@H](CN1CC(=O)NC(=O)C1)N1CC(=O)NC(=O)C1	inactive	
O=Cc1ccc(C(=O)O)cc1	inactive	
CCOC(=O)CN1CCCC1=O	inactive	
C/C=C/C(=O)CCCC	inactive	
CC(=O)/C=C/C=C1/C2CCC(C2)C1(C)C (stereo not given)	inactive	
CC(C)(O)CCCC1=CCC(C=O)CC1 (stereo not given)	inactive	
O=C(O)CCCCCCCCCC(=O)O	inactive	
CC(C)OCCO	inactive	
CCCC(C)C(O)CC (stereo not given)	inactive	
O=P(O)(O)C(O)(Cc1cccnc1)P(=O)(O)O	inactive	
CCCCCCCOC(C)=O	inactive	
CCCc1ccc(O)c(OC)c1	inactive	
CCC(=O)OCCOc1ccccc1	inactive	
O=C(O)/C=C(\CC(=O)O)C(=O)O	inactive	
CCCCC(O)/C=C(C)/C=C/C=C/C(=O)N1CCCC1=O (stereo not given)	inactive	
Cc1ccc2cccnc2c1	inactive	
CCCCCC(CC)OC(=O)CCCOc1ccc(Cl)cc1Cl (stereo not given)	inactive	
CCCCCCCCCCCCCCCC/C=C/C1CC(=O)OC1=O (stereo not given)	inactive	
C/C=C(\C)C=O	inactive	

SMILES	outcome	activity change, negative = cytotoxicity
O=C(O)Cc1ccccc1Oc1ccc(Cl)cc1Cl	inactive	
Cc1ccccc1OCC(=O)O	inactive	
Cc1nc2ccc(Cl)cc2[nH]1	inactive	
C=CCN(CC=C)CC=C	inactive	
CCCCN=C(N)N=C(N)N	inactive	
O=C1CC2(CCCC2)CC(=O)N1CCNCC1COc2ccccc2O1 (stereo not given)	inactive	
NS(=O)(=O)c1cc2c(cc1C(F)(F)F)NCNS2(=O)=O	inactive	
CCCCS	inactive	
Nc1nc(Cl)cc(Cl)n1	inactive	
CC(C)c1cc(C(C)C)cc(C(C)C)c1	inactive	
CCCCCCCCCCCBr	inactive	
CC(O)CCCCn1c(=O)c2c(ncn2C)n(C)c1=O (stereo not given)	inactive	
C[C@@H]1CCC[C@H](C)N1CCCC(O)(c1ccccc1)c1ccccn1 (stereo not given in full)	inactive	
c1cc2ccc3ccc4ccc5cccc6c(c1)c2c3c4c56		-28.1% [at 2.7 µM]
C[n+]1ccccc1/C=N/O	inactive	
CN(C)CCC[C@@]1(c2ccc(F)cc2)OCc2cc(C#N)ccc21	inactive	
CCCCN1C(=O)c2ccccc2C1=O	inactive	
CC(=O)Nc1ccc(OCCOCCOc2ccc(NC(C)=O)cc2)cc1	inactive	
CN(C)c1ccncc1	inactive	
CC(C)(C)OC=O	inactive	
